Here are results for 26 compounds from ChEMBL document CHEMBL1157539, “Thousands of chemical starting points for antimalarial lead identification” (Nature, 2010).

Molecules are shown by their SMILES. “And” between values parts separate entries of the source, which are not always exact repeats. Equal values may be shown once. Over roughly 13,000 compounds, “IFI” has its median near 4; the highest 2% begin near 17. Shown is part of a subset that was picked to be rich in the highest values.

The assay is described as follows: GSK_TCMDC: Inhibition Frequency Index (IFI). The number of non-kinase HTS assays where a compound showed > 50 % inhibition, expressed as a percentage of the number of such assays in which the compound was tested. It is filed as functional.
As to `CN(C(=O)OCc1ccccc1)C1CCC(CCN2CCC3(CC2)C(=O)NCN3c2cccc(C(F)(F)F)c2)(c2ccccc2)CC1` (stereo unspecified), the IFI is 8.63%.

For `O=C(c1cc(C(F)(F)F)cc(C(F)(F)F)c1)N1CCC(CCN2CCC3(CC2)C(=O)NCN3c2ccccc2)CC1Cc1ccc(Cl)c(Cl)c1` (stereo unspecified), the IFI came to 20%.

As to `CC(=O)C1(c2ccccc2)CCN(CCC(NC(=O)c2cc(C(F)(F)F)cc(C(F)(F)F)c2)c2ccc(Cl)c(Cl)c2)CC1` (stereo unspecified), the IFI came out at 1.45%.

As to `Cc1cc(NC(=O)[C@@H](Nc2ccc(C#N)c3ccccc23)C2CCCCC2)ccc1F`, the IFI is 3.85%.

Compound `c1ccc(C(OCCC2CCN(Cc3cccc4cccnc34)CC2)c2ccccc2)cc1` returned an IFI of 3.1%.

Consider `CC(Cc1ccc(Oc2ccc(Cl)cc2)cc1)NCC(O)c1cccc(Cl)c1` (stereo unspecified), for which the IFI was found to be 7.3%.

With `Cc1ccc(CC(C)NC[C@H](O)c2cccc(Cl)c2)cc1` (stereo partly specified), the IFI is 4.38% and 0.72%.

`CC(Cc1ccc(OC2CCCCC2)cc1)NCC(O)c1cccc(Cl)c1` (stereo unspecified) returned an IFI of 21.7%.

As to `CN1C2CCC1c1cc(NC(=O)c3cc(-c4ccc(Cl)cc4)cs3)ccc12` (stereo unspecified), the IFI was found to be 13.3%.

`CC(Cc1ccc(OCCCCOc2ccccc2)cc1)NCCCN1CCOCC1` (stereo unspecified): the IFI came out at 30.1%.

`CC(Cc1ccc(Oc2ccccc2)cc1)NCC(O)c1cccc(C(F)(F)F)c1` (stereo unspecified): the IFI was determined as 4.96%.

Compound `CC(Cc1ccc(OCCOc2ccccc2)cc1)NCC(O)c1cccc(C(F)(F)F)c1` (stereo unspecified) had an IFI of 2.9%.

The compound `CC(Cc1ccc(OCCCCOc2ccccc2)cc1)NCCC1CCCN1C` (stereo unspecified) returned an IFI of 32.5%.

On to `COC(C(=O)OCCC1CCCN1C)(c1ccccc1)C1CCCCC1` (stereo unspecified), for which the IFI was determined as 1.45%.

Compound `CCCCCOc1ccc(CC(C)NCC(O)c2cccc(Cl)c2)cc1` (stereo unspecified) had an IFI of 4.86%.

The compound `COC(C(=O)OCCC1CCCN1C)(c1ccccc1)c1ccccc1` (stereo unspecified) displayed an IFI of 2.19%.

Consider `CC(Cc1ccc(OCc2ccccc2)cc1)NCC(O)c1cccc(Cl)c1` (stereo unspecified), for which the IFI turned out to be 15.6%.

On to `CC(Cc1ccc(OCCCCOc2ccccc2)cc1)NCCCn1ccnc1` (stereo unspecified), for which the IFI was determined as 32.6%.

`CN1CC=C(c2c[nH]c3ccc(Sc4ccccc4)cc23)CC1` had an IFI of 3.7%.

Compound `CCCCCCC(C)(C)c1cc(O)c2c3c(c(=O)oc2c1)CCN(Cc1ccccc1)C3` showed an IFI of 2.22%.

`COC(=O)c1ccc(CC(C)NCC(O)c2cccc(OCc3ccccc3)c2)cc1` (stereo unspecified) showed an IFI of 5.76%.

`CC1CN=C(Nc2ncc(Cl)cc2Cl)N1` (stereo unspecified): the IFI turned out to be 0.7%.

`CN(C)CCc1c[nH]c2ccc(C(=O)Nc3ccc(-c4ccncc4)cc3)cc12` had an IFI of 5.19%.

The compound `COc1cccc(CN2CCC(CCOC(c3ccccc3)c3ccccc3)CC2)c1O` yielded an IFI of 3.1%.

`CC(C)CNCc1ccc(-c2cccc(CN(C(=O)CCC3CCCC3)C3CCN(Cc4ccccc4)CC3)c2)cc1` came in with an IFI of 9.29%.

With `O=C(Nc1ccccc1C(F)(F)F)NC1CCC(CN2CCC(c3c[nH]c4ccccc34)CC2)CC1` (stereo unspecified), the IFI is 4.29% and 2.14%.
